Consider 45 molecules from PMC4336329 (PLoS ONE, 2015).

Molecules are shown by their SMILES. Hit rate of the full screen: of about 310,000 compounds, about 2,200 (0.71%) showed an effect of 50% or more. The effect is printed as a negative number. What follows is part of a selection rich in strong results, with near analogues and random picks from the rest.

human ether-à-go-go-related gene (hERG) potassium channel, sequence (Q12809 whole entry, looked up): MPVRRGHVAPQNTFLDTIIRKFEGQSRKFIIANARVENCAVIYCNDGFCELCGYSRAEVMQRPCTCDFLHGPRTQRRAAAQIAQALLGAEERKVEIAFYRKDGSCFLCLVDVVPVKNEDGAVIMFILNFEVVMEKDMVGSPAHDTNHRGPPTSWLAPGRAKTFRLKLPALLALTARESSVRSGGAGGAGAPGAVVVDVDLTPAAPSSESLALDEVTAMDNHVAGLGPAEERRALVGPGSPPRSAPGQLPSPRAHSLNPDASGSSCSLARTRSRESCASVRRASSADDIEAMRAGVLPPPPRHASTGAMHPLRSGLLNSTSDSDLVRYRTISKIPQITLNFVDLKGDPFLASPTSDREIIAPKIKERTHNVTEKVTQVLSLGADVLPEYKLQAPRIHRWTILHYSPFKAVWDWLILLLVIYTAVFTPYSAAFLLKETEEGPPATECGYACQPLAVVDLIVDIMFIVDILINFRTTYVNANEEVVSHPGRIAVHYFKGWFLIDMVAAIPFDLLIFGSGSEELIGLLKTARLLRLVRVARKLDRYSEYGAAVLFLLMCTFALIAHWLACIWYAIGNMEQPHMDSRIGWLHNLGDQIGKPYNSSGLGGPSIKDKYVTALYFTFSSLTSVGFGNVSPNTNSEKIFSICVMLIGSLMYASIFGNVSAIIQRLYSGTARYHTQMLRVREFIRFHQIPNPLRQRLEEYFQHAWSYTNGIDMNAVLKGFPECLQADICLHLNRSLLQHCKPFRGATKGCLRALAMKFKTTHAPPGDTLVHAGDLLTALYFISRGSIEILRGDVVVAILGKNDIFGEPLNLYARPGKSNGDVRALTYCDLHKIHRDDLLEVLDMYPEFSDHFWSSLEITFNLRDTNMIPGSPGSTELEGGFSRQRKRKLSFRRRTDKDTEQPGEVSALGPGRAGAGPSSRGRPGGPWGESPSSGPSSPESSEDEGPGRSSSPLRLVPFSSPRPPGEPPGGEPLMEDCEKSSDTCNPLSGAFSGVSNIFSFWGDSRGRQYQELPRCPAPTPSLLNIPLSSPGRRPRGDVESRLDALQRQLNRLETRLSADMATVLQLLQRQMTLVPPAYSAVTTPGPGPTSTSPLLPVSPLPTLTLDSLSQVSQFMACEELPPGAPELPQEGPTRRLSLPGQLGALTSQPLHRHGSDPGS

The target in the test is human ether-à-go-go-related gene (hERG) potassium channel (human, UniProt Q12809). Put plainly: primary screen, population patch clamp on CHO cells stably expressing hERG; higher = less effect of the substance. As to the method:
Briefly, Chinese hamster ovary (CHO) cells stably expressing the hERG channel were dislodged from tissue culture flasks and dispensed into PPC plates. […] During the recording, background leak currents were estimated by a 100 ms step to -80 mV from an initial holding potential of -70 mV and subtracted from the subsequent current measurement. The campaign was conducted in two phases using slight differences in recording protocol. In the first phase, the initial voltage pulse used a 100 ms step to -30 mV from a holding potential of -70 mV, a 2 s conditioning step to +25 mV, and a 2 s test step to -30 mV. During the second phase of the screen, the potential during the conditioning step was raised to +45 mV. In both phases of the campaign, a secondary voltage pulse was applied using the same parameters as the second phase initial pulse. The initial and secondary pulses were applied in the absence of compound, and upon application of 1 μM and 10 μM test concentrations. Small molecule effects on hERG current density were quantified by […].
`Cc1ccc2nc(-c3ccc4c(c3)OCCO4)cn2c1`: the “hERG current change (%, negative = inhibition) at 1uM” value turned out to be 15.7%. With `CN(c1ccccc1)S(=O)(=O)c1cc(C(=O)N2CCN(c3ccccn3)CC2)ccc1Cl`, the “hERG current change (%, negative = inhibition) at 1uM” value was determined as 16.5%.

Regarding `CCN(CC)CCN(Cc1cc2cc(C)ccc2[nH]c1=O)C(=O)Nc1ccccc1OC`, the “hERG current change (%, negative = inhibition) at 1uM” value is recorded as -22.2%. Under `CC1(C(=O)N2CCN(c3ccccc3)CC2)CC1(Cl)Cl` (stereo not drawn) stands 10.3%; under `O=C(O)CCC(=O)NCc1cn(-c2ccccc2)nc1-c1cccc(Br)c1`, 9.76%; under `CC(=O)c1cccc(Nc2cc(C)nc3c(C)cccc23)c1.Cl`, -16.9%. Under `Cc1ccc(S(=O)(=O)N(CC(O)CN2CCCC2)c2ccccc2)cc1` (stereo not drawn) stands -44.8%; under `CCN1/C(=C/c2ccc3cc(C)ccc3[n+]2CC)Sc2ccccc21.[I-]`, -100%; under `O=C(c1cc2cc([N+](=O)[O-])ccc2oc1=O)N1CCN(C2CCCCC2)CC1`, -60.8%. For the molecule `CCN1CCN(c2ncnc3scc(-c4ccc(C)c(C)c4)c23)CC1`, the “hERG current change (%, negative = inhibition) at 1uM” value is recorded as -50.8%.

As to `COc1cc([N+](=O)[O-])ccc1NC(=S)NCc1ccccn1`, the “hERG current change (%, negative = inhibition) at 1uM” value is listed as 8.38%. Under `CCCn1ncc(CN2CCC(n3nccc3NC(=O)c3ccccc3OC)CC2)c1C` stands -73.2%; under `O=C(NCc1ccncc1)/C(=C\c1ccc(F)cc1)NC(=O)c1ccccc1`, -52.3%.

For `COc1ccc(C2c3ccc(O)cc3Oc3ncn4nc(-c5ccccn5)nc4c32)cc1OC` (stereo not drawn), the “hERG current change (%, negative = inhibition) at 1uM” value is given as -50.1%. Under `CCOC(=O)C1CCCN(Cc2nc(N)nc(Nc3ccc(OC)cc3)n2)C1` (stereo not drawn) stands -67.8%; under `CCCCCCCOC(=O)c1nc(Cl)c(Cl)c(N)c1Cl`, 0.504%; under `Cl.Oc1ccc2c3c1O[C@H]1c4[nH]c5ccccc5c4C[C@@]4(O)[C@@H](C2)N(CC2CC2)CC[C@]314`, -29.7%.

Take `CN(C)CCN(C(=O)C1=COCCO1)c1nc2ccc(Cl)cc2s1.Cl`: the “hERG current change (%, negative = inhibition) at 1uM” value is -62.4%. Regarding `CC(Nc1nc(N2CCCC2)nc2ccccc12)c1ccccc1` (stereo not drawn), the “hERG current change (%, negative = inhibition) at 1uM” value is on record as -84.6%. Under `Nc1nc2ccc(-c3nc4ccccc4o3)cc2s1` stands 11.2%. Under `Cl.O=[N+]([O-])c1ccc2ncnc(N3CCN(Cc4ccc5c(c4)OCO5)CC3)c2c1` stands 11.4%.

In the case of `Cc1ccc(OCCOCCN2CCN(C)CC2)c(C(C)(C)C)c1.O=C(O)C(=O)O`, the “hERG current change (%, negative = inhibition) at 1uM” value is 13.2%.

As for `CC(C)Cn1cnc2c(c(-c3ccccc3)c(-c3ccccc3)n2Cc2ccco2)c1=N`, the “hERG current change (%, negative = inhibition) at 1uM” value is given as -26.2%.

For `CC(C)(C)c1ccc(C(=O)NN2C(=O)CSC2=S)cc1`, the “hERG current change (%, negative = inhibition) at 1uM” value is 12.1%. Under `CC(C)n1cc(CN2CCC(n3nccc3NC(=O)C3CCCC3)CC2)cn1` stands 6.1%. Under `CC1CN(CCOc2ccc([N+](=O)[O-])cc2)CC(C)O1.O=C(O)C(=O)O` (stereo not drawn) stands -13.6%. Regarding `COC(=O)c1sc(S(=O)(=O)NC(C)C(=O)O)c(C(=O)OC)c1C` (stereo not drawn), the “hERG current change (%, negative = inhibition) at 1uM” value is reported as -4.83%.

For `COc1ccc(CCNC(=O)c2ccc(CN3CCC(Cc4ccccc4)CC3)cc2)cc1OC`, the “hERG current change (%, negative = inhibition) at 1uM” value came out at -3.19%. Take `Cl.OC(COCc1cccs1)CN1CCCCCC1` (stereo not drawn): the “hERG current change (%, negative = inhibition) at 1uM” value is -5.74%.

On to `Cc1ccc(C(=O)CSc2nnc(COc3ccc(C#N)cc3)n2-c2ccccc2)cc1`, for which the “hERG current change (%, negative = inhibition) at 1uM” value was 11.8%. Under `Fc1ccc(Cn2nnc(-c3ccc(Cl)cc3)n2)cc1` stands 11.5%; under `CCn1c(=N)c(C(=O)NCCCOC)cc2c(=O)n3cccc(C)c3nc21`, -47%; under `CC(=O)Nc1cccc(NC(=O)CSc2nnc3ccc(-c4cccnc4)nn23)c1`, 13.1%. As to `Cc1ccc(CN2CCN(Cc3ccc(C)s3)CC2CCO)cc1` (stereo not drawn), the “hERG current change (%, negative = inhibition) at 1uM” value is on record as -67.3%.

Regarding `Cc1ccccc1-c1nc(CN2CCC(C(=O)NCc3ccco3)CC2)c(C)o1`, the “hERG current change (%, negative = inhibition) at 1uM” value is -34.7%. For `Cc1cc2oc(=O)cc(CN3CCN(S(=O)(=O)/C=C/c4ccccc4)CC3)c2cc1C`, the “hERG current change (%, negative = inhibition) at 1uM” value is on record as 14.5%. Under `CCOC(=O)c1cccc(N2C(=O)C3C(C2=O)C2C=CC3C23CC3)c1` (stereo not drawn) stands 8.16%. Under `CC(C)C(=O)C1=Cc2cc([N+](=O)[O-])ccc2OC1N1CCOCC1` (stereo not drawn) stands 9.39%; under `Cc1ccc(Nc2nc(N)c([N+](=O)[O-])c(NCc3ccccc3)n2)cc1`, 8.5%; under `CC1CCN(CCCCOc2ccc(Br)cc2)CC1`, -30.4%.

Regarding `COc1ccc(OC)c(-c2csc(N(Cc3ccco3)C(=O)c3cccs3)n2)c1`, the “hERG current change (%, negative = inhibition) at 1uM” value was -0.179%. Under `COC(=O)c1sccc1-n1cccc1C(=O)N1CCOCC1` stands -11.6%; under `CC(C)N(CCn1c(SCC(=O)N2CC(=O)Nc3ccccc32)nc2ccccc2c1=O)C(C)C`, -72.5%; under `CN(C)S(=O)(=O)c1ccc(C(=O)NCc2ccccn2)cc1`, 14.5%.

As for `Cn1c(=O)n(C)c2cc(N3CCCC3)c(NC(=O)c3cccc(F)c3)cc21`, the “hERG current change (%, negative = inhibition) at 1uM” value was 10.3%.
